# Test results reported in the supplement of paper PMC6555819.
# Key:
# Experiment in all cases: PBM binding z-score (relative to random genomic background probes); higher = stronger binding; sequences stand for … in GC…GCGATTGACAGCGTAGAATGAAGG
# [1] = system: RARb homodimer (NR concentration 270 nM)
# Procedure, shortened: (§1)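 For binding z-scores, the reference was random background probes on custom Agilent 4×180K protein-binding microarrays. These arrays were incubated 1 h with ligand-free nuclear receptor dimers in PBS pH 7.4, 2% milk, 0.02% Triton X-100, 1 mM DTT, 0.2 mg/mL BSA and 0.4 mg/ml salmon testes DNA. Fluorescence was scanned after antibody detection of each partner (one per run) and regression-normalized.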
# [2] = system: RARg homodimer (NR concentration 270 nM)
# Procedure, shortened: as §1
# [3] = system: RXRa DBDmut IVT, anti-RXR (DBD mutation: RXRa K156A/R161A, NR concentration 90 nM)
# Procedure, shortened: as §1
# [4] = system: THRa:RXRa (NR concentration 90 nM, RXRa partner concentration 90 nM)
# Procedure, shortened: as §1
# [5] = system: THRa homodimer (NR concentration 90 nM)
# Procedure, shortened: as §1
# [6] = system: VDR homodimer (NR concentration 270 nM)
# Procedure, shortened: as §1
# [7] = system: RXRa homodimer (NR concentration 180 nM)
# Procedure, shortened: as §1
# [8] = system: VDR:RXRa (NR concentration 270 nM, RXRa partner concentration 90 nM)
# Procedure, shortened: as §1
Sequence,PBM binding z-score [1],PBM binding z-score [2],PBM binding z-score [3],PBM binding z-score [4],PBM binding z-score [5],PBM binding z-score [6],PBM binding z-score [7],PBM binding z-score [8]
CCTTACGGGTCTAGGTTATAGCACGGGTGGTACG,0.113,0.0918,-1.08,0.109,0.173,-0.202,,
CAAACCAGGTCACGAAAGGTCAAAGTCGAATGAC,5.97,9.05,2.9,5.23,3.86,4.47,,
CAACCTAGGTCACCGGAAGGTCAAAGTCCGCATG,5.77,8.03,2.46,4.63,3.03,4.09,7.71,
GCTGCTAGGTCATGTTGGTCAGCTAACGGGTACG,3.21,4.33,1.85,2.83,1.39,1.44,2.51,
GATACAGGGTGAAGGCCAGAGTACGCGTATTGAT,0.673,0.704,-0.695,,-0.473,-0.248,0.721,-0.32
TCTGCTAGGTCAGGTGGTCAGCTAACGAGCTGCC,2.83,3.58,0.176,1.77,0.331,-0.539,1.66,
ATCTCTAGGTAACAAGGTCAGTGAAAGAGAGGAC,3.49,3.28,0.451,3.07,2.37,1.78,2.26,
TAGCCTAGGTCATTCAGGGGGCAGTATAGAAAGC,4.09,5.84,2.37,3.8,2.11,3.36,4.33,
CCTCGGAGGACAACAGGAGGTCAAAGCTGCCAGA,3.77,3.86,0.524,3.43,1.34,2.4,3.56,
CGAACTAGGTCACCAGGACAGTTAAGAGGTTGGA,3.53,5.1,1.21,3.41,1.68,0.347,3.22,
TGTCAAAGTTCTAAGGTAACGTAAGTATCCACAC,0.168,0.585,-0.0657,2.88,2.43,-0.114,,
TCTGCTATGTCAACGATGGTCAGCTAATCTGCTA,0.0556,0.346,0.208,-0.297,-1.24,-1.12,-0.181,
CCTCGGAGGACAACAGGATGTCAGAGCTGCCAGA,0.537,1.19,-0.233,0.449,-0.131,-0.662,-0.144,
ACTCGGAGGACAAAGGTCACAGCTACGCCAGTGA,5.26,6.99,1.55,4.23,1.62,2.46,,4.95
GCTCGGAGGACAAGGTCAGGGCTTTGTCCGTAGA,3.31,4.39,0.229,3.22,1.75,0.358,3.18,
AGTCAAAGGTCAGGACGAGGTAACGTAAAGCACG,4.82,7.93,1.32,,2.11,0.891,7.47,
TAGCCTAGGTCATTGGGCCAGTATAGTACGCATC,3,4.22,1.6,2.83,0.768,0.954,2.73,
ATCGTAAGGTCGTGAGGTGAGTATACAGAAAGGC,2.41,2.71,2.09,3.65,2.95,1.45,3.5,
CCAACTAGGTCATTGACAGGACAGTGAATAGTAA,2.83,4.34,2.47,2.88,1.31,1.64,2.61,
GCTAGTAGGTCAGTAAAAGGTCACACACCGGTCG,6.06,7.14,0.784,4.27,1.97,2.37,6.4,
AACGAAAGGTCGACGAGGTGAGTATACACCGTTT,3,3.73,1.64,3.85,0.519,0.772,4.41,
AGTCAAAGTTGATCTAGGTAACGTAAGATATGCT,-0.057,0.579,-0.227,1.36,-0.0633,-0.278,0.191,
AGTCAAAGTTCAGGACGAGGTCACGTAAAGCACG,5.39,7.28,3.45,,4.95,5.43,6.81,
ATCGAAAGGTCGAAGGAGAGTATACCCACCCGAA,1.98,3.81,0.774,1.76,-0.242,0.458,3.75,
CAAACTAGGTCACAGGGGTCAAAGTCCGTGCGTA,5.94,7.58,3.6,,3,7.07,8.57,
TCTCGGAGGTCACGAAGGTCAGAGCTTTCCAGAG,5.66,8.12,3.05,4.64,2.29,5.14,,
GCTGCTAGGTCAACTGAGGGTCAGCTAAAGCTCG,5.18,6.85,1.67,4.16,1.47,1.36,4.59,
AGTCAAAGGTCACTAGGTAACGTAAGATTCAGCT,5.03,8.53,2.94,3.99,0.996,2.14,,
CGTCCAAGGTCACAGGAGGTCAGTGAAGACAGAT,5.53,8.33,3.73,5.28,3.66,4.32,,
